Experimental findings from ChEMBL document CHEMBL3988442, “University of Dundee, Small-Polar-MMV Screening Library” (2021) are described below.

Molecules are shown by their SMILES. For some of these results: Measured potencies and affinities stand elsewhere.

Holding throughout (design): scale not given: direction of the effect not stated beside the values
For assay [1], the target named is Protein translocase subunit SecA (Escherichia coli (strain K12)) (UniProt P10408). The assay is described as follows: Assay to Identify E. coli SecA ATPase Inhibitors. The format is functional. Conditions: 30 µM.
Assay [2] deals with T1, Ubiquitin-activating enzyme e1, putative (Leishmania donovani (strain BPK282A1)) (UniProt E9BSI1).
T1 sequence (whole entry): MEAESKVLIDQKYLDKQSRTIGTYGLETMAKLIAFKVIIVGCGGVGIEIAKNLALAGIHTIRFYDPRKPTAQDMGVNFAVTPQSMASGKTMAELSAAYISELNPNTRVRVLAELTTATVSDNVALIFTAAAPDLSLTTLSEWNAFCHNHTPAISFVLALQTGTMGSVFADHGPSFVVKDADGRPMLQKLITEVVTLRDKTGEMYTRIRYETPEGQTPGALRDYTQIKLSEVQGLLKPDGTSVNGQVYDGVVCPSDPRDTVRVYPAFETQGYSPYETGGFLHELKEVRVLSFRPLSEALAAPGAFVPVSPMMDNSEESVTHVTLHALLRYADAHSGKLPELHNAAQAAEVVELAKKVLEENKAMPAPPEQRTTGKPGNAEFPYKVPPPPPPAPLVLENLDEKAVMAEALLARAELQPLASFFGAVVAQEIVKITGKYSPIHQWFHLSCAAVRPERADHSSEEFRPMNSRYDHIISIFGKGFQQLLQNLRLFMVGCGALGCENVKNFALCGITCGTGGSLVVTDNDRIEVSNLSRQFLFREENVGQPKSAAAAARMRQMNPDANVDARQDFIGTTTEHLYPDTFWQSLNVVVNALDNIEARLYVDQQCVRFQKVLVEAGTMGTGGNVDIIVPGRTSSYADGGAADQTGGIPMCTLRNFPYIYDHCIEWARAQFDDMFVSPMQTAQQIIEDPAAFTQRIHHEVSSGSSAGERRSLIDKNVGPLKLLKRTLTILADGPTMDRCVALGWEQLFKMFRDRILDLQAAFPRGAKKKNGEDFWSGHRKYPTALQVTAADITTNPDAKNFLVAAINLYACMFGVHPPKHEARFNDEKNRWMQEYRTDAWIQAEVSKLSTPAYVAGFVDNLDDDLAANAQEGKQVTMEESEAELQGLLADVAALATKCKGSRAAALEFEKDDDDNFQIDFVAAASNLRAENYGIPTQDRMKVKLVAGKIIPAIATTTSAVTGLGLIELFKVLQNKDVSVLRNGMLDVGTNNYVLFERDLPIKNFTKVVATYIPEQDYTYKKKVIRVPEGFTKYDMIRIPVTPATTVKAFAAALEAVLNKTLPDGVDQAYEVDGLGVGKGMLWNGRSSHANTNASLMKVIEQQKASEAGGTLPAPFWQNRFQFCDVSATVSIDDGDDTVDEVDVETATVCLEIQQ
The assay is described as follows: Leishmania donovani Ubiquitin Activating Enzyme (LdE1). The format is functional. The following applies: 30 µM.

Assay [3] addresses AMP-activated protein kinase, AMPK (Homo sapiens) (UniProt P54646+O43741+P54619+Q9UGJ0+Q9Y478+Q13131+Q9UGI9). As to the kind of experiment: AMP-dependent Kinase enzyme assay. An in vitro enzyme assay that detects ADP turnover that is directly proportional to AMPK activity. This uses naive AMPK that is activated during the assay with MK-8722. The format is functional. The following applies: 30 µM.

Assay [4] concerns the target Sialic acid-binding Ig-like lectin 9 (Homo sapiens) (UniProt Q9Y336). As to the kind of experiment: Hs-Siglec9 ALPHAscreen SOP 20170721. The following applies: 10 µM.
In assay [5] the test system is Trypanosoma cruzi. As to the kind of experiment: Trypanosoma cruzi phosphomannomutase and mannose-1-phosphate guanylyltransferase assay. Conditions: 10 µM. The format is functional.
For assay [6], the target named is T2, Arginase-2, mitochondrial (Homo sapiens) (UniProt P78540).
T2 sequence (whole entry): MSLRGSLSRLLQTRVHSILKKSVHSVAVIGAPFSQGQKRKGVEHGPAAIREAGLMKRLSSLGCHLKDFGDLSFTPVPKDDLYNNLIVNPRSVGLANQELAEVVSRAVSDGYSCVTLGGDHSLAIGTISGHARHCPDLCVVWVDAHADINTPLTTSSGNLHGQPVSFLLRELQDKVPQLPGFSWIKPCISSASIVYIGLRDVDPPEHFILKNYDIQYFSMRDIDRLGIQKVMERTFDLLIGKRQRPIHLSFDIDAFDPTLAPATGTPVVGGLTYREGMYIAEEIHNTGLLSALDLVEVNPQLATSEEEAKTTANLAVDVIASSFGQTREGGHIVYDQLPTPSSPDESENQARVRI
As to the kind of experiment: in vitro enzyme assay to detect the production of urea directly proportional to the activity of Arginase II. Further: in the data most compounds retested in dose-response had high values. The format is functional. Conditions: 33.3 µM.

The target in assay [7] is T3, Proteasome subunit beta (Trypanosoma cruzi) (UniProt O96673).
T3 sequence (whole entry): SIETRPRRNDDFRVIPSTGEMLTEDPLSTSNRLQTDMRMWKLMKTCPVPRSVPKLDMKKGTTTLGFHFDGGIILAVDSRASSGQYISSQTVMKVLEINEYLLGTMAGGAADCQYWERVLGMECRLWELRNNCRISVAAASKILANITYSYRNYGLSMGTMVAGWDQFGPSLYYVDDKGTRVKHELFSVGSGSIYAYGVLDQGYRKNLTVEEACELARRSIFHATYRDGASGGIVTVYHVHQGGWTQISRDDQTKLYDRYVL
As to the kind of experiment: Trypanosoma cruzi proteasome chymotrypsin-like activity (TcProtChymo) assay. Further: in the data most compounds retested in dose-response had high values. Type of assay: functional. The following applies: 9.37 µM.

Assay [8] is filed under the species Homo sapiens. As to the kind of experiment: To identify inhibition of the IFN signalling (Jak-Stat) pathway via expression of an eGFP reporter gene under the control of an IFN-stimulated response element (ISRE) containing MxA promoter. Type of assay: functional. The following applies: 30 µM.
Assay [9] has as its target T4, Tyrosyl-tRNA synthetase, putative (Trypanosoma cruzi (strain CL Brener)) (UniProt Q4DSP6).
T4 sequence (whole entry): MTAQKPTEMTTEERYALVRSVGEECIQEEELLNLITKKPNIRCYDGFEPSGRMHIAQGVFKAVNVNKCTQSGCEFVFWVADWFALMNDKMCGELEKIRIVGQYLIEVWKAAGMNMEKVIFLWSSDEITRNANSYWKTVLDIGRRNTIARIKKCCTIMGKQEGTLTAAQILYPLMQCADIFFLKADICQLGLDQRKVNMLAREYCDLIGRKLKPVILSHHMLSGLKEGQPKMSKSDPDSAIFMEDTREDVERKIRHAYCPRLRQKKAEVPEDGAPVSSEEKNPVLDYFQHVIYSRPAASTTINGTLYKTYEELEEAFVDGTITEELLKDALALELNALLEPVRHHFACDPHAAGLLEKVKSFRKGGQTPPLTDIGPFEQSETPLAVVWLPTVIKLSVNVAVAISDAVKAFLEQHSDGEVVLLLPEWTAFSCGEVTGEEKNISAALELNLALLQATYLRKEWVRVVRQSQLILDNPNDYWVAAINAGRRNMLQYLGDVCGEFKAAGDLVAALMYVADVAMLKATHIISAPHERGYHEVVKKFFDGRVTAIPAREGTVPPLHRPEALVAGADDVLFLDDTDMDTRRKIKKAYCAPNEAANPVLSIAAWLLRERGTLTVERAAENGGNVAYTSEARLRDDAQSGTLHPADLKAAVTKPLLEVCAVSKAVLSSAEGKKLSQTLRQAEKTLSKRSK
The assay is described as follows: Trypanosoma cruzi tyrosyl tRNA synthetase (TcYRS) _High Tyrosine SOP. Further: in the data most compounds retested in dose-response had high values. Type of assay: functional. The following applies: 30 µM.

In assay [10] the target is T4, Tyrosyl-tRNA synthetase, putative (Trypanosoma cruzi (strain CL Brener)). As to the kind of experiment: Trypanosoma cruzi tyrosyl tRNA synthetase (TcYRS) SOP. Type of assay: functional. Conditions: 30 µM.
Assay [11] deals with Chromo domain-containing protein 1 (Saccharomyces cerevisiae (strain ATCC 204508 / S288c) (Baker's yeast)) (UniProt P32657). As to the kind of experiment: ScCHD-1 Enzyme Inhibition Assay. Further: in the data most compounds retested in dose-response had high values. Type of assay: functional. Conditions: 30 µM.
Chain of Chromo domain-containing protein 1 (Saccharomyces cerevisiae (strain ATCC 204508 / S288c) (Baker's yeast)) (P32657 whole entry, the tested form may be a part): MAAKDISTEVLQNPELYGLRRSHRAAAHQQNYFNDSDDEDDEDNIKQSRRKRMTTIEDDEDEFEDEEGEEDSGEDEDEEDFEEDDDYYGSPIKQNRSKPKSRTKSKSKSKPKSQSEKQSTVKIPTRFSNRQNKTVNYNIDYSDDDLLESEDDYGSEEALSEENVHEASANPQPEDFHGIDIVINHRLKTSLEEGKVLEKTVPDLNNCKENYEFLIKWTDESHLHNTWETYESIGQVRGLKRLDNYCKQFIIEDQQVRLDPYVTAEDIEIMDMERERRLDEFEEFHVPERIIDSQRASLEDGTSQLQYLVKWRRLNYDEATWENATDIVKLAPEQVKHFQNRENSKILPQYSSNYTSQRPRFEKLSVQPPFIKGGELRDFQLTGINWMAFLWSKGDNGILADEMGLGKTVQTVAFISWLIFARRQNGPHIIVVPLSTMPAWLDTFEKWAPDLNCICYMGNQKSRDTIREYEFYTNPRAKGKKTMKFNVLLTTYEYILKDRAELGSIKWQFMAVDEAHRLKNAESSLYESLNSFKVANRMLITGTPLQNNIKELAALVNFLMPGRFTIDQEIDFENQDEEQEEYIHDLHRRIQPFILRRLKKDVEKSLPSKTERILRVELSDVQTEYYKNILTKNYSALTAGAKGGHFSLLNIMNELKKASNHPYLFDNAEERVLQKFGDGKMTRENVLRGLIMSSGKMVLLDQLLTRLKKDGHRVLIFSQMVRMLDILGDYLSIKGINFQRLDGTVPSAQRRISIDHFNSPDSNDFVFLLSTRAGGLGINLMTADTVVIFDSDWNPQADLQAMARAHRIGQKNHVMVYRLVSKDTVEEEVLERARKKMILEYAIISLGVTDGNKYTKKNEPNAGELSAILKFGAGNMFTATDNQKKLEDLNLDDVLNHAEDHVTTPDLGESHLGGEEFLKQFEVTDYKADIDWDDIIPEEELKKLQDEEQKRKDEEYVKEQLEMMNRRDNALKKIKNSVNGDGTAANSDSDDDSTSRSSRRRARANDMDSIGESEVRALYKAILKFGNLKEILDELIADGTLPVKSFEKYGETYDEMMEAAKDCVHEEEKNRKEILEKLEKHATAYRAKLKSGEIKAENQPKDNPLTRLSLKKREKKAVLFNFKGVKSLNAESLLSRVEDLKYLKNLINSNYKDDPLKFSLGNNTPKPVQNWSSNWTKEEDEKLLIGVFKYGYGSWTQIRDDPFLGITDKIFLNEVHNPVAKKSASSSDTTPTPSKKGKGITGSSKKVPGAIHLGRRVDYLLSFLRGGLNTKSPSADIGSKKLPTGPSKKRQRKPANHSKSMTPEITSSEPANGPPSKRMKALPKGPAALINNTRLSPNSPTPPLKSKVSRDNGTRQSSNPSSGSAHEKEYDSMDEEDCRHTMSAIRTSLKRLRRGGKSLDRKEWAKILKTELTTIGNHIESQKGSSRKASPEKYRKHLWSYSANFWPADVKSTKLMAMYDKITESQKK

Chain of Sialic acid-binding Ig-like lectin 9 (Homo sapiens) (Q9Y336 whole entry): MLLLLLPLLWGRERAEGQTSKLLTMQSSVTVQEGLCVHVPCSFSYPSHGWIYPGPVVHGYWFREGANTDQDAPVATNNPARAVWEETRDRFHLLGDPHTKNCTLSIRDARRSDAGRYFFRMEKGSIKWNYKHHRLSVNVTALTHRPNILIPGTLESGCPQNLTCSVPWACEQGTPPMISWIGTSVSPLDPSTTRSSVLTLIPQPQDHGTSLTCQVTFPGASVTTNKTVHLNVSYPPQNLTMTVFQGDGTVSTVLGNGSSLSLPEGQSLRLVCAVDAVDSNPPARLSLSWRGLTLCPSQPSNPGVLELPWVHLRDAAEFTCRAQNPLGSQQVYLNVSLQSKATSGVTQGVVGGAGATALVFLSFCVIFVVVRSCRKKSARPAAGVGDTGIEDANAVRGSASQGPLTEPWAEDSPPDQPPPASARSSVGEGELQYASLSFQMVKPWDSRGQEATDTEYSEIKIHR
Chain of Protein translocase subunit SecA (Escherichia coli (strain K12)) (P10408 whole entry): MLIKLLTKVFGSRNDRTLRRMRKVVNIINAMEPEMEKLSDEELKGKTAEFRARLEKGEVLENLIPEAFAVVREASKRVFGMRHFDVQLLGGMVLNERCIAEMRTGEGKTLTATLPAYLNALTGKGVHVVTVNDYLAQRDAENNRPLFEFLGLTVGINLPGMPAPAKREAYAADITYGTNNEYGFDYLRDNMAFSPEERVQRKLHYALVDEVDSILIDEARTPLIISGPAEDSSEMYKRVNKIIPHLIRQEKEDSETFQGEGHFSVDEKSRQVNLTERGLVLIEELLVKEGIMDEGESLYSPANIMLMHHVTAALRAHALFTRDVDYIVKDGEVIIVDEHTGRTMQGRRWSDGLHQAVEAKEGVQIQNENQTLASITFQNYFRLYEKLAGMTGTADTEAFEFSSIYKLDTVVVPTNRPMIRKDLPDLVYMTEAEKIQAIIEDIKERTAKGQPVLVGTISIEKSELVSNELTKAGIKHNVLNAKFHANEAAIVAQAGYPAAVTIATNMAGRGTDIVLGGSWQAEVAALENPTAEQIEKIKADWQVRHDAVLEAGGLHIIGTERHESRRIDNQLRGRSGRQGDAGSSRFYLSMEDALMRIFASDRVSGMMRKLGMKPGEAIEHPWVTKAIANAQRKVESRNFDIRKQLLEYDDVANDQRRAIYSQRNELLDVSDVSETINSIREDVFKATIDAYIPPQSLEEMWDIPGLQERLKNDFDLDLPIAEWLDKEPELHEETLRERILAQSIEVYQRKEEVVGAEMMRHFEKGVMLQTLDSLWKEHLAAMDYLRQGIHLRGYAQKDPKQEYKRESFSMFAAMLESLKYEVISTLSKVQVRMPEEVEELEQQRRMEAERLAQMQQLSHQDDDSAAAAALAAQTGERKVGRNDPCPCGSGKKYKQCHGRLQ

Regarding `Cn1cc(C2CCCN2Cc2csc(-c3ccsc3)n2)cn1` (stereo unspecified), the Percent Effect was -1.56% in [1]; -2.53% in assay [2]; -11.2% in [3]; 3.12% in [4]; -7.46% in assay [5]; 0.76% in [6]. Further, the Percent Effect in [7] is 3.36%; in [8], 8.82%; in assay [9], -24.1%; in [10], 3.8%; in assay [11] it was -2%.
For the compound `c1cncc(CN2CCc3ncnc(C4CCOC4)c3CC2)c1` (stereo unspecified), the Percent Effect in assay [1] is 1.94%; in assay [2], 21.3%; in assay [3], 13.3%; in assay [4], -7%; in assay [5], -4.92%; in assay [6] it was 2.1%. Further, the Percent Effect in [7] is 7.14%; in [8] it was 15.9%; in assay [9] it was 5.32%; in assay [10], 6.41%; in assay [11] it was -0.839%.
Take `CN1CCN(c2cc(CCNC(=O)C3CCC3)nc(C3CC3)n2)CC1`: the Percent Effect was -1.04% in assay [1]; 12.2% in assay [2]; 4.69% in assay [3]; 0.557% in assay [4]; -4.74% in [5]; -0.232% in assay [6]. For the same compound, the Percent Effect was 14.2% in assay [7]; 15.8% in [8]; 4.3% in assay [9]; 9.09% in assay [10]; -9.84% in assay [11].
Turning to `COc1cc(CNCc2c(C(C)C)nn(C)c2N(C)C)ccn1`, the Percent Effect was -0.0523% in [1]; 15.8% in assay [2]; -8.02% in assay [3]; 2.55% in assay [4]; 1.13% in assay [5]; -3.06% in assay [6]. The Percent Effect in assay [7] was 14%; in assay [8], -9.51%; in assay [9] it was 4.41%; in assay [10], 4.88%; in assay [11], -6.52%.
With `N#CCCCS(=O)(=O)N1CCCC1CC(=O)c1cccs1` (stereo unspecified), the Percent Effect in [1] is -2.19%; in assay [2] it was 2.7%; in assay [3], -3.83%; in assay [4], 2.31%; in assay [5] it was -1.93%; in [6], -3.81%. Besides, the Percent Effect was 3.1% in assay [7]; -1.42% in assay [8]; -0.529% in assay [9]; -4.88% in assay [10]; -0.34% in [11].
As to `CCS(=O)(=O)N1C[C@H]2CCC[C@@]2(COc2ccccn2)C1`, the Percent Effect in assay [1] is -2.05%; in [2], 12%; in assay [3], -6.57%; in assay [4], 2.8%; in assay [5], -0.393%; in assay [6], -6.16%. Further, the Percent Effect is 10.5% in assay [7]; 33% in assay [8]; 2.12% in assay [9]; 5.13% in assay [10]; -1.39% in assay [11].
With `O=C(Nc1cccnc1)[C@H]1C[C@@H]2CN(C(=O)NC3CCCC3)C[C@H]1O2`, the Percent Effect in [1] is -0.299%; in assay [2], 13.5%; in assay [3] it was 5.36%; in assay [4], -10.3%; in assay [5], -6.94%; in assay [6] it was 6.69%. Also, the Percent Effect in assay [7] was 24.5%; in assay [8], -1.23%; in [9], 0%; in assay [10] it was 15.4%; in assay [11], -0.793%.
As to `O=C(NCCCO)Nc1cccc(Cl)c1F`, the Percent Effect in [1] was -3.09%; in assay [2] it was 12.5%; in [3] it was -6.85%; in [4], 11.1%; in assay [5] it was 4.96%; in [6] it was 11%. Besides, the Percent Effect in assay [7] was 8.25%; in assay [8] it was -2.91%; in assay [9], 3.16%; in assay [10], 5.13%; in [11], -4.47%.
As to `CC(NC1(CNC(=O)Cn2cccn2)CCOCC1)c1ccccc1` (stereo unspecified), the Percent Effect is -5.93% in assay [1]; 13.5% in assay [2]; -3.26% in assay [3]; 21.8% in assay [4]; 6.35% in assay [5]; 3.72% in assay [6]. For the same compound, the Percent Effect was 9.01% in assay [7]; -4.77% in [8]; 0% in [9]; 16.1% in [10]; -5.87% in assay [11].
As for `COc1ccc(CNCc2c(C)nn(C)c2N2CCOCC2)cc1`, the Percent Effect in assay [1] is -5.07%; in assay [2], 18.2%; in [3] it was -11.5%; in assay [4] it was 0.605%; in [5], 3.82%; in assay [6], 0.21%. Moreover, the Percent Effect in assay [7] was 14.5%; in [8], -34.5%; in assay [9], 8.57%; in assay [10], 21.2%; in [11] it was -13%.
With `COc1ccc(CC(=O)N2CCCCC2Cn2cccn2)cc1OC` (stereo unspecified), the Percent Effect in assay [1] is -5.85%; in assay [2], 7.89%; in assay [3] it was 1.89%; in assay [4], 0.458%; in assay [5], 0.682%; in assay [6], -11.8%. Also, the Percent Effect in assay [7] was 6.81%; in [8], 5.15%; in [9], 0%; in [10], 10.4%; in [11], -1.27%.
